These results are taken from ChEMBL document CHEMBL3988442, “University of Dundee, Small-Polar-MMV Screening Library” (2021).

Structures are written as SMILES. For some assays here: Entries with a potency or affinity are not part of this list.

What all share (set-up): scale not given: direction of the effect not stated beside the values
The target in test [1] is Protein translocase subunit SecA (Escherichia coli (strain K12)) (UniProt P10408). The test is described as follows: Assay to Identify E. coli SecA ATPase Inhibitors. Type of test: functional. The note with it: 30 µM.
For test [2], the target named is T1, Ubiquitin-activating enzyme e1, putative (Leishmania donovani (strain BPK282A1)) (UniProt E9BSI1).
T1 sequence (whole entry): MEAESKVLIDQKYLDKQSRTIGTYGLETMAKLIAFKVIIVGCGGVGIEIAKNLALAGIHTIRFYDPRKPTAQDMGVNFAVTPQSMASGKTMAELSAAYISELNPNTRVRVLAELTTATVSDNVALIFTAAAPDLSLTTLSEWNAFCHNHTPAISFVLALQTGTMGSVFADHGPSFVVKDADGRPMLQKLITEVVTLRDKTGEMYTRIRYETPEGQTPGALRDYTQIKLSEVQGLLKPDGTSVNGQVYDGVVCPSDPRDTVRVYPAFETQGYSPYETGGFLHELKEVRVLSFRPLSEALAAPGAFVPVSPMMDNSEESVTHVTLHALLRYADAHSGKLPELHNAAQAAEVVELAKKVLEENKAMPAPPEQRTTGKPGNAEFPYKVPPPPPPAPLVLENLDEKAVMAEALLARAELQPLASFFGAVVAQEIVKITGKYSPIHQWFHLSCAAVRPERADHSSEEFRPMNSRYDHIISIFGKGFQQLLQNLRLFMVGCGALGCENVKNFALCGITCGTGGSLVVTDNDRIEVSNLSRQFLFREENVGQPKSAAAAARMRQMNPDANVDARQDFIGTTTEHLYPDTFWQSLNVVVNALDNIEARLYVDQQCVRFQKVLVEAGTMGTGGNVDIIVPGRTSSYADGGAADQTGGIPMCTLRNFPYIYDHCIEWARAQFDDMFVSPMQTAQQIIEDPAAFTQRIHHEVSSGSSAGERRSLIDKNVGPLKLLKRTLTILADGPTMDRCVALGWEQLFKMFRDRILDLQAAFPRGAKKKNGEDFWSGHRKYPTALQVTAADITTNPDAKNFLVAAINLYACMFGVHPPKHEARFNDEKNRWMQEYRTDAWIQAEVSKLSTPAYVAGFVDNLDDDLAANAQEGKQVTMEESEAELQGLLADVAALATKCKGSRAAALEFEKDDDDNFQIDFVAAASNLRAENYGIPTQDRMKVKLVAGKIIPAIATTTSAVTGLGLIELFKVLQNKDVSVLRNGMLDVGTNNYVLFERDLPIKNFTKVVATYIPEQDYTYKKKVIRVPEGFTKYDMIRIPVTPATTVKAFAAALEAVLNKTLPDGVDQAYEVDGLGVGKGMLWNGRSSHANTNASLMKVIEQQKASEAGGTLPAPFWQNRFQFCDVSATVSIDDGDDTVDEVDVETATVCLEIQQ
The experiment in a line: Leishmania donovani Ubiquitin Activating Enzyme (LdE1). Type of test: functional. The note with it: 30 µM.

For test [3], the target named is AMP-activated protein kinase, AMPK (Homo sapiens) (UniProt P54646+O43741+P54619+Q9UGJ0+Q9Y478+Q13131+Q9UGI9). The test is described as follows: AMP-dependent Kinase enzyme assay. An in vitro enzyme assay that detects ADP turnover that is directly proportional to AMPK activity. This uses naive AMPK that is activated during the assay with MK-8722. The conditions noted are these: 30 µM. Type of test: functional.

Test [4] addresses Sialic acid-binding Ig-like lectin 9 (Homo sapiens) (UniProt Q9Y336). The experiment in a line: Hs-Siglec9 ALPHAscreen SOP 20170721. The conditions noted are these: 10 µM. (In Alpha technology, singlet oxygen from a donor bead excites a nearby acceptor bead.)
The subject of the next test is Trypanosoma cruzi. The test is described as follows: Trypanosoma cruzi phosphomannomutase and mannose-1-phosphate guanylyltransferase assay. Type of test: functional. The note with it: 10 µM.
Test [5] concerns the target T2, Arginase-2, mitochondrial (Homo sapiens) (UniProt P78540).
T2 sequence (whole entry): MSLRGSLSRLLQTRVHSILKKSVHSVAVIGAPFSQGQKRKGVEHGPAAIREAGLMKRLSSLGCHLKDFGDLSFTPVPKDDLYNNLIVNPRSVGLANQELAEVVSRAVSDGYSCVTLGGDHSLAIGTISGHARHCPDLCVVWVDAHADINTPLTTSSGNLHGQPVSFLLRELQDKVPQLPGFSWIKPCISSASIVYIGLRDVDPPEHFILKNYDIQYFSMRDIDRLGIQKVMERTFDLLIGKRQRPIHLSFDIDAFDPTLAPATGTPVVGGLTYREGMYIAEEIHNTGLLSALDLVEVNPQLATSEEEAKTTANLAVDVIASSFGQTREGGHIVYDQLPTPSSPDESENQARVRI
The test is described as follows: in vitro enzyme assay to detect the production of urea directly proportional to the activity of Arginase II. Note: in the data most compounds retested in dose-response had high values. Type of test: functional. The conditions noted are these: 33.3 µM.

For test [6], the target named is T3, Proteasome subunit beta (Trypanosoma cruzi) (UniProt O96673).
T3 sequence (whole entry): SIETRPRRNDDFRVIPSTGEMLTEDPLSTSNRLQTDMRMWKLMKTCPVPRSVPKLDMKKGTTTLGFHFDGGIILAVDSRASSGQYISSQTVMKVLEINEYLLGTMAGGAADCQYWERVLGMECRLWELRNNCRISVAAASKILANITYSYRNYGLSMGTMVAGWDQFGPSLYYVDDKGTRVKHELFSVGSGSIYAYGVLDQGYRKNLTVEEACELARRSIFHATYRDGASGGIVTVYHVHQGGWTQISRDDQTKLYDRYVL
The test is described as follows: Trypanosoma cruzi proteasome chymotrypsin-like activity (TcProtChymo) assay. Note: in the data most compounds retested in dose-response had high values. Type of test: functional. The conditions noted are these: 9.37 µM.

The species entered for another test is Homo sapiens. The experiment in a line: To identify inhibition of the IFN signalling (Jak-Stat) pathway via expression of an eGFP reporter gene under the control of an IFN-stimulated response element (ISRE) containing MxA promoter. Type of test: functional. The conditions noted are these: 30 µM. (In general: A reporter such as luciferase makes a cellular process visible.)

In test [7] the target is T4, Tyrosyl-tRNA synthetase, putative (Trypanosoma cruzi (strain CL Brener)) (UniProt Q4DSP6).
T4 sequence (whole entry): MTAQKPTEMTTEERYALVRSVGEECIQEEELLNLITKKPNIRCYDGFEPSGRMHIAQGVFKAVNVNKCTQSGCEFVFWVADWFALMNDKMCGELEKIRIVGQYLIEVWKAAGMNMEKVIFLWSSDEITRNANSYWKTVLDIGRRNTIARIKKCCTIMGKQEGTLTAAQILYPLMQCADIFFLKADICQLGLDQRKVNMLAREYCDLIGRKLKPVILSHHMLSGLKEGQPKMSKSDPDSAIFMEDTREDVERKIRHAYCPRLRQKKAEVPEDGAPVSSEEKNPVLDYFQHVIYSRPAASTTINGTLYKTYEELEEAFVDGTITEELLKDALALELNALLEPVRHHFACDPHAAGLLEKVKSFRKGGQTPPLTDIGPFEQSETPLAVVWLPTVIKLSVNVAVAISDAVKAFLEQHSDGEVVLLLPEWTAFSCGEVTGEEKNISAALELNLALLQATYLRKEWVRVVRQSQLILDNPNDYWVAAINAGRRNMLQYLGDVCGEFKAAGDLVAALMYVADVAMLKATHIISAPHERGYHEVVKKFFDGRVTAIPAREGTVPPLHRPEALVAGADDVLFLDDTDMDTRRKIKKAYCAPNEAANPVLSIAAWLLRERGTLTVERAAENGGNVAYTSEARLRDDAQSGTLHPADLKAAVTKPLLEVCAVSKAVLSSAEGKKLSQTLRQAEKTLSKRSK
The experiment in a line: Trypanosoma cruzi tyrosyl tRNA synthetase (TcYRS) _High Tyrosine SOP. Note: in the data most compounds retested in dose-response had high values. Type of test: functional. The conditions noted are these: 30 µM.

Test [8] has as its target T4, Tyrosyl-tRNA synthetase, putative (Trypanosoma cruzi (strain CL Brener)). The experiment in a line: Trypanosoma cruzi tyrosyl tRNA synthetase (TcYRS) SOP. The conditions noted are these: 30 µM. Type of test: functional.
Test [9] addresses Chromo domain-containing protein 1 (Saccharomyces cerevisiae (strain ATCC 204508 / S288c) (Baker's yeast)) (UniProt P32657). The experiment in a line: ScCHD-1 Enzyme Inhibition Assay. Note: in the data most compounds retested in dose-response had high values. Type of test: functional. The note with it: 30 µM.

Chain of Protein translocase subunit SecA (Escherichia coli (strain K12)) (P10408 whole entry): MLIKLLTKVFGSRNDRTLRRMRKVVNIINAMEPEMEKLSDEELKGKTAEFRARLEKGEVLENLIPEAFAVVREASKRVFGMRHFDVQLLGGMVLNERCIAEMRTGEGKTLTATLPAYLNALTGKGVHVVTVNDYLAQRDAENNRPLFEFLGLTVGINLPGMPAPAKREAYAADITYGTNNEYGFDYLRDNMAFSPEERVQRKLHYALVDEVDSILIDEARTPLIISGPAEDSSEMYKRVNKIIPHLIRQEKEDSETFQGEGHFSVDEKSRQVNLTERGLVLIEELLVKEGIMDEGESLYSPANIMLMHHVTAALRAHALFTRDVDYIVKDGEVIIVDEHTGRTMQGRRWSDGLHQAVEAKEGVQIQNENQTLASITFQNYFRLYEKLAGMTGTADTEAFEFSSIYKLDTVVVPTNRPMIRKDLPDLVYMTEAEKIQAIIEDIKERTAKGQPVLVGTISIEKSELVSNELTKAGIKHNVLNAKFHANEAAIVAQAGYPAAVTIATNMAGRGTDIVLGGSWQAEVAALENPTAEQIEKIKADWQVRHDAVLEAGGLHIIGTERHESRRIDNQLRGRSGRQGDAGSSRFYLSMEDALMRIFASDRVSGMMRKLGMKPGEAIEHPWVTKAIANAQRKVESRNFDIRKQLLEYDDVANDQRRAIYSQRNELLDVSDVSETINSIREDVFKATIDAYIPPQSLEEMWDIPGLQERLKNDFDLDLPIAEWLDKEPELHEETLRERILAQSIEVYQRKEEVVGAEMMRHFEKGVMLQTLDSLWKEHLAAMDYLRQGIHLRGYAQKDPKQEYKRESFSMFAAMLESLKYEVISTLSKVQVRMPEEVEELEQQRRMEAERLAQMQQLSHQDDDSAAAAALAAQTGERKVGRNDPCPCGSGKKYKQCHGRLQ
Chain of Chromo domain-containing protein 1 (Saccharomyces cerevisiae (strain ATCC 204508 / S288c) (Baker's yeast)) (P32657 whole entry, the tested form may be a part): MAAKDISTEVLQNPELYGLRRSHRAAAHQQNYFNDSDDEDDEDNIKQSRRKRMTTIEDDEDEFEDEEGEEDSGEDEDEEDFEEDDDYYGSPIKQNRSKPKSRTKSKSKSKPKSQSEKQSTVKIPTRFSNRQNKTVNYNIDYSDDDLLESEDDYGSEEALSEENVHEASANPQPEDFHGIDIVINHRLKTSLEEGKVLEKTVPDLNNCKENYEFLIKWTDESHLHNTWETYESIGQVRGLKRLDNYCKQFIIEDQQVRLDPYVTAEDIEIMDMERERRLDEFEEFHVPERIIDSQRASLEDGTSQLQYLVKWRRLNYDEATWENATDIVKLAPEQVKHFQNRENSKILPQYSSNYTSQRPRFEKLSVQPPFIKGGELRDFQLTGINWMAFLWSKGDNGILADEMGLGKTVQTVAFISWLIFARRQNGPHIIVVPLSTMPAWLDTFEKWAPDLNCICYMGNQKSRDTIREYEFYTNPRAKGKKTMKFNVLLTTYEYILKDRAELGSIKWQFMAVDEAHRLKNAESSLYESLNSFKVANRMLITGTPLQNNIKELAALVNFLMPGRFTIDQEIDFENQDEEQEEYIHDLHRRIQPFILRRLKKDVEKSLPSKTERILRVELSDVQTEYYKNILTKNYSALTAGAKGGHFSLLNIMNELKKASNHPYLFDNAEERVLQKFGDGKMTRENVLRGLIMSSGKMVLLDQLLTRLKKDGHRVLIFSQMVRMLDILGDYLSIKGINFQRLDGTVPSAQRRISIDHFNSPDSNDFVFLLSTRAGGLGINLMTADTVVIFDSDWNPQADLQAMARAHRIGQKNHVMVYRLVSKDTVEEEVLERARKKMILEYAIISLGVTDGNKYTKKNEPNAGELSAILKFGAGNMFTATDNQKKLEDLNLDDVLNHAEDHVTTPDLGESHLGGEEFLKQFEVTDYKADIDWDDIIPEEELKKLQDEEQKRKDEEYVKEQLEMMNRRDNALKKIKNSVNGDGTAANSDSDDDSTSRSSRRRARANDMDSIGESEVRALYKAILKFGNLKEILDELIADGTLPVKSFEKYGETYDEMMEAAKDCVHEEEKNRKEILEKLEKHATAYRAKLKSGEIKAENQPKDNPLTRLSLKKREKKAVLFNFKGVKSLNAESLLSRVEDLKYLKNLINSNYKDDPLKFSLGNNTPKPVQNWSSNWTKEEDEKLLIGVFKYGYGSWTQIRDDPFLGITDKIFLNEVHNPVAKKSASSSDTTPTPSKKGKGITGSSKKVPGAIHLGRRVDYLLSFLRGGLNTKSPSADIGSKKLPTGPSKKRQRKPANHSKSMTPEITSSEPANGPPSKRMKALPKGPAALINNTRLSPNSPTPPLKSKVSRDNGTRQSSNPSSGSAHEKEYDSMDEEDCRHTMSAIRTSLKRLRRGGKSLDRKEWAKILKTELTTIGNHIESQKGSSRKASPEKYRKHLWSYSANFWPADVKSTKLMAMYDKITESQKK
Chain of Sialic acid-binding Ig-like lectin 9 (Homo sapiens) (Q9Y336 whole entry): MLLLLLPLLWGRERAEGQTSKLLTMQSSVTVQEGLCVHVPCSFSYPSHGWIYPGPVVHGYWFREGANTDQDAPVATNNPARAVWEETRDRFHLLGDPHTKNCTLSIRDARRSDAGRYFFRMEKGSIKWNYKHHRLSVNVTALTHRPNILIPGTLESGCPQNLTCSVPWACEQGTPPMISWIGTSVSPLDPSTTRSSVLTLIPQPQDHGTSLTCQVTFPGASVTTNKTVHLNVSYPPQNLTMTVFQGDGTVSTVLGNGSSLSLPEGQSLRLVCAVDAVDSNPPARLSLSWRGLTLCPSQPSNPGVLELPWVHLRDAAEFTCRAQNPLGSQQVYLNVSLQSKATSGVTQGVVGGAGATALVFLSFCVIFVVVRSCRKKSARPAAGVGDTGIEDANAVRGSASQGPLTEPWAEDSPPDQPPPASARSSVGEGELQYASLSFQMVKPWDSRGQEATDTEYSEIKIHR

Consider `Cc1n[nH]c(C2CN(C(=O)c3ccnc(C4CC4)n3)CCO2)n1` (stereo not given), for which the Percent Effect in test [1] is -1.78%; in test [2] it was 10.4%; in test [3] it was 5.44%; in [4], 10.3%; with Trypanosoma cruzi it was -0.0979%; in [5], 5.26%. The Percent Effect in test [6] is 9.78%; in the test filed under Homo sapiens, -6.73%; in [7], 5.71%; in [8] it was -23.5%; in test [9], -12.2%.
As for `O=C(C[C@@H]1COC[C@H]2CN(Cc3ccncc3)C[C@@H]12)N1CCOCC1`, the Percent Effect in test [1] is -1.31%; in test [2], 12%; in test [3], -1.49%; in test [4] it was 2.73%; in the test on Trypanosoma cruzi, -6.88%; in test [5], -17.4%. Besides, the Percent Effect in [6] was 10.5%; in the test listed under Homo sapiens, -2.62%; in test [7], 0%; in test [8], 2.56%; in test [9] it was -5.74%.
`CN1CCN(C(=O)c2nc3c(o2)CN(C(=O)c2cccnc2)C3)CC1`: the Percent Effect in [1] is -2.08%; in [2] it was 0%; in [3] it was -4.16%; in [4], 2.81%; with Trypanosoma cruzi, -1.28%; in test [5] it was -5.52%. Also, the Percent Effect in test [6] came to 14%; in the test listed under Homo sapiens, 2.22%; in test [7] it was 1.07%; in [8], 8.64%; in test [9] it was 1.76%.
`Cc1csc(N2CCN(CC(=O)Nc3c(C)n[nH]c3C)CC2C)n1` (stereo not given): the Percent Effect was -1.64% in test [1]; 21.6% in test [2]; -4.71% in test [3]; -7.72% in test [4]; -2.88% in the test with Trypanosoma cruzi; -3.51% in test [5]. The Percent Effect in [6] is 15.4%; in the test listed under Homo sapiens, 5.89%; in test [7] it was 3.96%; in [8], 13.4%; in test [9], -4.83%.
`O=C(CCc1ccccc1)N1CCn2cc(CN3CCCC3)nc2C1`: the Percent Effect in test [1] was 0.2%; in [2], 5.2%; in test [3] it was -2.41%; in [4], 2.78%; in the test with Trypanosoma cruzi, -1.08%; in test [5], -3.23%. For the same molecule, the Percent Effect in test [6] was 11.8%; in the test listed under Homo sapiens, 7.71%; in [7] it was 12.7%; in test [8], 16.7%; in test [9] it was -2.74%.
On to `CCc1nc(CN2CCN(C(=O)CCc3ccccc3)CC2)cs1`, for which the Percent Effect in [1] is -6.36%; in test [2], 19%; in test [3], -2.93%; in test [4] it was 5.39%; in the test with Trypanosoma cruzi it was -1.95%; in test [5], 2.8%. For the same molecule, the Percent Effect in [6] is 16.5%; in the test filed under Homo sapiens, 3.67%; in test [7], -1.04%; in test [8] it was 17.7%; in test [9], -23.8%.
Turning to `Cc1nn(C)c(C)c1CNCc1ccc(N2CCOCC2)nc1`, the Percent Effect in test [1] was -1.63%; in test [2], 11.4%; in [3] it was 6.09%; in [4], -0.523%; with Trypanosoma cruzi, 1.95%; in test [5], -1.5%. Moreover, the Percent Effect in test [6] was 10.6%; in the test filed under Homo sapiens it was 13.4%; in test [7] it was 8.33%; in test [8], 25.3%; in test [9] it was -25.1%.
As to `O=C(O)C(c1ccc2c(c1)OCO2)N1CCC(C(=O)N2CCCC2)CC1` (stereo not given), the Percent Effect was -6.55% in [1]; 0% in test [2]; -3.95% in test [3]; 1.83% in test [4]; -5.36% in the test on Trypanosoma cruzi; -1.56% in [5]. Further, the Percent Effect in [6] is 4.18%; in the test filed under Homo sapiens, 2.87%; in [7], 4.92%; in test [8], 3.7%; in test [9] it was -5.45%.
With `O=C(NCC(O)c1cccs1)c1cccc(Cl)c1` (stereo not given), the Percent Effect is -0.149% in test [1]; 13.7% in test [2]; 3.83% in test [3]; 0.22% in test [4]; 3.72% in the test on Trypanosoma cruzi; 7.27% in test [5]. Besides, the Percent Effect in test [6] is 25.6%; in the test filed under Homo sapiens, 13.3%; in test [7], 6.45%; in test [8], 17.5%; in [9], -6.71%.
Turning to `Cc1ccc(CN2CC[C@H]3C[C@@H](c4nc(C5CC5)cs4)O[C@@H]3C2)o1`, the Percent Effect in test [1] was -2.45%; in [2], 2.6%; in test [3], 0.23%; in [4], 10%; in the test on Trypanosoma cruzi it was 10.1%; in test [5] it was -48.3%. In addition, the Percent Effect is 16.3% in test [6]; 36.5% in the test listed under Homo sapiens; 10.8% in test [7]; 16.1% in test [8]; -1.64% in [9].
